Experiments:
Conditions in all cases: concentration: 1 μM, replicates: in singlicate; n = 1
SNARK = test system: T1, SNARK
T1 construct: gene NUAK2

SNRK = test system: SNRK
SRC = test system: SRC
SRMS = test system: SRMS
SRPK1 = test system: SRPK1
SRPK2 = test system: SRPK2
SRPK3 = test system: SRPK3
STK16 = test system: STK16
STK33 = test system: STK33
STK35 = test system: STK35
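Note: KINOMEscan kinase panel screen.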

Row | SMILES | %Inh (SNARK) [%] | %Inh (SNRK) [%] | %Inh (SRC) [%] | %Inh (SRMS) [%] | %Inh (SRPK1) [%] | %Inh (SRPK2) [%] | %Inh (SRPK3) [%] | %Inh (STK16) [%] | %Inh (STK33) [%] | %Inh (STK35) [%]
1 | Cc1ccc(F)c(C(=O)Nc2cccc(-c3nn4ccccc4c3-c3ccnc(Nc4cccc(F)c4)n3)c2)c1F [GSK361061] | 11 | 0 | 25 | 44 | 15 | 0 | 25 | 5 | 4 | 33
2 | CN(c1ccc(NC(=O)Nc2cc(C(F)(F)F)ccc2F)cc1)c1ccnc(Nc2ccc(S(N)(=O)=O)cc2)n1 [GW809893] | 0 | 5 | 99.7 | 0 | 18 | 0 | 20 | 12 | 81 | 10
3 | Cc1occc1-c1ncc(OC[C@@H](N)Cc2c[nH]c3ccccc23)cc1-c1ccc2[nH]nc(C)c2c1.O=C(O)C(F)(F)F [GSK682037] | 60 | 0 | 65 | 0 | 54 | 0 | 70 | 0 | 86 | 69
4 | O=C(Nc1cccc(Oc2ccc3nc(NC(=O)C4CC4)cn3n2)c1)c1ccccc1C(F)(F)F | 0 | 0 | 5 | 0 | 59 | 14 | 48 | 17 | 0 | 3
5 | CC(=O)N1CCN(c2ccc(Nc3nccc(-c4sc(C(C)C)nc4-c4cccc(NS(=O)(=O)c5cccc(Cl)c5)c4)n3)cn2)CC1 [GSK1660437] | 17 | 0 | 85 | 98.3 | 44 | 0 | 44 | 0 | 34 | 0
6 | CN(C)S(=O)(=O)c1cc(-c2ccc3nccc(-c4cccc(S(N)(=O)=O)c4)c3c2)cnc1N [GSK1669921] | 22 | 12 | 0 | 0 | 13 | 0 | 19 | 45 | 3 | 8
7 | COc1cc(Nc2nccc(N3CCC(NC(=O)Nc4cccc(C(C)=O)c4)C3)n2)cc(OC)c1OC (stereo not shown) [GSK1379753] | 21 | 0 | 10 | 0 | 50 | 0 | 0 | 83 | 0 | 0
8 | O=C(O)C(F)(F)F.O=C(O)C(F)(F)F.O=c1[nH]ccc2nc(N[C@@H]3CCCNC3)nc(Nc3ccc(S(=O)(=O)N4CCOCC4)cc3)c12 [GSK2177277] | 99.6 | 72 | 96.7 | 0 | 100 | 65 | 95.2 | 99.3 | 98.6 | 98
9 | CNC(=O)c1ccccc1Nc1nc(Nc2ccc(N3CCOCC3)cc2)ncc1Cl.Cl [GSK1576028] | 99.2 | 0 | 100 | 67 | 98.1 | 35 | 78 | 99.2 | 98.6 | 50
10 | COc1ccc(CNC(=O)NC2CCN(c3ccnc(Nc4ccc(F)cc4)n3)CC2)cc1 [GSK1379788] | 0 | 0 | 0 | 0 | 0 | 11 | 0 | 9 | 0 | 0
11 | CCc1ccc(-c2ccc3c(c2)-c2c(cnn2C)S(=O)(=O)N3C)cc1 | 8 | 0 | 0 | 0 | 0 | 0 | 18 | 0 | 0 | 2
12 | c1ccc(-c2cnc3nccnn23)cc1 [AH20685] | 0 | 0 | 0 | 0 | 20 | 0 | 0 | 0 | 0 | 0
13 | Cl.Cl.NCC(C(=O)Nc1cc(Br)c(-c2ccnc3[nH]ccc23)s1)c1ccccc1 (stereo not shown) [GSK1269851] | 0 | 0 | 0 | 0 | 73 | 59 | 90.7 | 13 | 52 | 0
14 | Cc1ccc(C(=O)N2CC[C@@H](O)C2)cc1-n1c(C)cc(OCc2ccc(F)cc2F)c(Br)c1=O | 0 | 0 | 97.7 | 0 | 0 | 0 | 0 | 19 | 2 | 0
15 | CN1CCN(CCCNc2nccc(-c3c(-c4ccc(F)cc4)nn4cc(C(F)(F)F)ccc34)n2)CC1 [GW621581] | 0 | 0 | 14 | 0 | 26 | 0 | 16 | 0 | 0 | 60
16 | O=C(Nc1cccc(-c2nn3ccccc3c2-c2ccnc(Nc3cccc(F)c3)n2)c1)c1c(F)ccc(F)c1Cl [GSK357952] | 4 | 17 | 45 | 28 | 45 | 0 | 0 | 0 | 10 | 27

Source: paper PMC5540273 (PLoS ONE, 2017)
